According to PubChem BioAssay (NCATS):
Inconclusive results are not listed. Entries that show only a call come without a potency. The source made the active and inactive calls. Unless noted, the call rests on the fitted dose curve; in most records, active means well fitted curve in the direction sought with a large enough effect; inconclusive means small, poorly fitted or top-dose-only effect, or another doubt; inactive means no such curve, though single readings can be large; an effect the other way counts as inactive or inconclusive. Numbered stars: 1 amine (or outer) side, 2 acyl side, 3 side chain; on linkers, the order of the positions; unused ones are H or OH. Bridge positions count the residues as written; N and C are the ends. Square brackets hold non-standard residues; d marks the D form. Peptide text beside a SMILES is read from it. * marks the point of attachment. ξ: configuration not given here. ΔAla(Z-3-ureido) = NC(=O)N/C=C(\N)C(=O)O; X3 = NC1=NCCC(C(N[*:1])C(=O)[*:2])N1; ξβ3hOrn = NCCCC(N)CC(=O)*; Dap = NC[CH](N)C(=O)O

Biological target: Luciferin 4-monooxygenase (Photinus pyralis) (UniProt P08659)
Assay: Biochemical firefly luciferase enzyme assay for NPC (AID 624030); further: nearly all actives have a fitted effect of over 70% in size
Settings: purified P. pyralis luciferase, luminescence, 5 min; series mostly up to 58.6 µM
Method in brief: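 Direct inhibition of firefly luciferase enzyme (10 nM final, 50 mM Tris Acetate) assessed by luminescence within 5 minutes. Percent activity scaled between DMSO and PTC124 positive control, with concentration-effect curves classified by fit quality and response.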
Potency means the concentration at half of the fitted maximal effect.

Chain of Luciferin 4-monooxygenase (Photinus pyralis) (P08659 whole entry, looked up): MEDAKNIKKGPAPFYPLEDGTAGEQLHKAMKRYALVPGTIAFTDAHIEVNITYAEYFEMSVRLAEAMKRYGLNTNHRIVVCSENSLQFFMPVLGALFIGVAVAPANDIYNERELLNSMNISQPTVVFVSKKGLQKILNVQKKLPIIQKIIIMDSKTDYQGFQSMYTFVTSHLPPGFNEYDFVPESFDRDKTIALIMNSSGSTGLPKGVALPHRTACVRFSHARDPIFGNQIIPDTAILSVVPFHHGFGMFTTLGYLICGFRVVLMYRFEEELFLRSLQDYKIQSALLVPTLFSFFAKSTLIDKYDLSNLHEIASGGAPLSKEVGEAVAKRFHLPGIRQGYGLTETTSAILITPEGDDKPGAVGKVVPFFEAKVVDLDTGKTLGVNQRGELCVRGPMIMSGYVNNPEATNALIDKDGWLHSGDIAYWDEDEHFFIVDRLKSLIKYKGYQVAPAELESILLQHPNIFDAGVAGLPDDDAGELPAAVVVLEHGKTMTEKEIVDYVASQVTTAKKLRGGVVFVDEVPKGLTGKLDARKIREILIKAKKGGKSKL

| Structure (SMILES) | Potency |
| --- | --- |
| CC(C)=CCN1CC[C@@]2(C)c3cc(O)ccc3C[C@H]1[C@@H]2C | inactive |
| COc1cc(CCN)c(OC)cc1Br | inactive |
| Clc1ccc([C@H]2CC3CCC2N3)cn1 (stereo not given in full) | inactive |
| CC[C@H](OC(C)=O)C(C[C@H](C)NC)(c1ccccc1)c1ccccc1 | inactive |
| CN1[C@@H]2CC[C@H]1CC(OC(=O)C(CO)c1ccccc1)C2 (stereo not given in full) | inactive |
| CC(=O)OC1CC(OC2C(O)CC(OC3C(O)CC(O[C@H]4CC[C@]5(C)C6CC[C@]7(C)[C@@H](C8=CC(=O)OC8)[C@@H](O)C[C@]7(O)[C@@H]6CC[C@@H]5C4)OC3C)OC2C)OC(C)C1OC1OC(CO)C(O)C(O)C1O (stereo not given in full) | inactive |
| CN1CC[C@]23c4c5ccc(O)c4OC2C(O)CCC3[C@H]1C5 (stereo not given in full) | inactive |
| O=C1OC(c2cc(I)c(O)c(I)c2)(c2cc(I)c(O)c(I)c2)c2ccccc21 | 32.2 µM (active) |
| CCC(=O)O[C@@](Cc1ccccc1)(c1ccccc1)[C@H](C)CN(C)C | inactive |
| COC1=CC=C2[C@H]3Cc4ccc(OC)c5c4[C@@]2(CCN3C)C1O5 (stereo not given in full) | inactive |
| ClC[C@H]1CO1 (tested in a mixture with another compound) | inactive |
| C=CCC1(C(C)CCC)C(=O)NC(=O)NC1=O (stereo not given) | inactive |
| CC(=O)[C@@]1(O)CC[C@@H]2[C@@H]3CCC4=CC(=O)CC[C@]4(C)[C@]3(F)[C@@H](O)C[C@@]21C | inactive |
| C=CCC1(O)CCC2C3CCC4=CC(=O)CCC4=C3C=CC21C (stereo not given) | inactive |
| CCC(N)CCc1c[nH]c2ccccc12 (stereo not given) | inactive |
| CCC(=O)OC1[C@@H](N2CCCCC2)C[C@H]2[C@@H]3CC[C@H]4C[C@H](OC(C)=O)[C@@H](N5CCCCC5)C[C@]4(C)[C@H]3CC[C@]12C (stereo not given in full) | inactive |
| CC(C)[C@@]1(NC(=O)[C@H]2C[C@H]3c4cccc5[nH]cc(c45)C[C@@H]3N(C)C2)O[C@]2(O)[C@H]3CCCN3C(=O)CN2C1=O (tested in a mixture with another compound) | inactive |
| CN1CC[C@]23c4c5ccc(O)c4OC2C(O)C=CC3[C@H]1C5 (stereo not given in full) | inactive |

Tested on: not listed separately
Assay: S16 Schwann cell PMP22 intronic element firefly luciferase assay (AID 624032); further: nearly all actives have a fitted effect of over 30% in size
Settings: S16 rat Schwann cells, PMP22 element FLuc, 24 h; series mostly up to 57.5 µM
Method in brief: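 Luciferase reporter of PMP22 intronic-element expression in stably transfected S16 rat Schwann cells, read by ONE-Glo luminescence after 24 h compound exposure at 37 C. Activity scaled between DMSO (0%) and positive-control PTC124; concentration-effect curves quality-classified.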

| Structure (SMILES) | Potency |
| --- | --- |
| NCCCC(N)CC(=O)NCC1NC(=O)C(CO)NC(=O)C(N)CNC(=O)C(C2CCN=C(N)N2)NC(=O)/C(=C/NC(N)=O)NC1=O (stereo not drawn) (H-[Dap]S[Dap](ξβ3hOrn)[ΔAla(Z-3-ureido)][X3]; lactam 1-C; configuration not given here) | inactive |
| CNC[C@H](O)c1ccc(OC(=O)C(C)(C)C)c(OC(=O)C(C)(C)C)c1 | 0.0098 µM (active) |
| C[n+]1c2cc(N)ccc2cc2ccc(N)cc21 | 1.81 µM (active) |
| COc1cc(-c2ccc(-[n+]3nc(-c4ccccc4)nn3-c3ccc([N+](=O)[O-])cc3)c(OC)c2)ccc1-[n+]1nc(-c2ccccc2)nn1-c1ccc([N+](=O)[O-])cc1 | 14.4 µM (active) |
| NC(C(=O)O)[C@@H]1CC(Cl)=NO1 (stereo not given in full) | 2.56 µM (active) |
| NC(=O)Oc1ccc(Cc2ccccc2)cc1 | inactive |
| CCCCCCCCCCCCCCCCCC[N+](C)(C)CCC[Si](OC)(OC)OC | 0.572 µM (active) |
| C[C@]12C=CC(=O)N[C@@H]1CC[C@@H]1C2CC[C@]2(C)C(C(=O)Nc3cc(C(F)(F)F)ccc3C(F)(F)F)CC[C@@H]12 (stereo not given in full) | 16.1 µM (active) |
| Cc1ncc(C[n+]2csc(CCOP(=O)(O)O)c2C)c(N)n1 | 7.21 µM (active) |
| Cc1cn([C@H]2C[C@H](O)[C@@H](CO)O2)c(=O)[nH]c1=O | inactive |
| CC1OC(OC2C(O)CC(OC3C(O)CC(OC4CCC5(C)C(CCC6C5CCC5(C)C(C7=CC(=O)OC7)CCC65O)C4)OC3C)OC2C)CC(O)C1O (stereo not given) | 10.2 µM (active) |
| CC(=O)NC1[C@H]([C@H](O)[C@H](O)CO)OC(C(=O)O)=C[C@H]1N=C(N)N (stereo not given in full) | inactive |

Tested on: not listed separately
Assay: S16 Schwann cell PMP22 intronic element beta-lactamase assay (AID 624044; calls by dose curve; further: nearly all actives have a fitted effect of over 15% in size)
Settings: S16 rat Schwann cells, PMP22 element beta-lactamase FRET, 24 h; ratio activity, negative = inhibition: at 38.3 µM (top of the series)
Method in brief: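 Rat S16 Schwann cells with beta-Lac driven by a PMP22 intronic element, compound-treated 24 h at 37 °C. LiveBLAzer FRET B/G read: 460 nm normalized to potassium clavulanate vs DMSO; 535 nm FRET as viability; concentration-effect curves classified.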

| Structure (SMILES) | Potency |
| --- | --- |
| C[C@H](CCCC(C)(C)O)[C@H]1CC[C@H]2[C@@H]3CC=C4C[C@@H](O)CC[C@]4(C)[C@H]3CC[C@]12C | inactive |
| CC1(Cn2ccnn2)[C@H](C(=O)O)N2C(=O)C[C@H]2S1(=O)=O (stereo not given in full) | 12.6 µM (active) |
| COc1cc(-c2ccc(-[n+]3nc(-c4ccccc4)nn3-c3ccc([N+](=O)[O-])cc3)c(OC)c2)ccc1-[n+]1nc(-c2ccccc2)nn1-c1ccc([N+](=O)[O-])cc1 | 25.1 µM (active) |
| NC(C(=O)O)[C@@H]1CC(Cl)=NO1 (stereo not given in full) | 19.9 µM (active) |
| C[C@]12O[C@H](C[C@]1(O)CO)n1c3ccccc3c3c4c(c5c6ccccc6n2c5c31)CNC4=O | 7.07 µM (active) |

Biological target: Tumor susceptibility gene 101 protein (Homo sapiens) (UniProt Q99816)
Assay: qHTS Assay for Iinhibitors of HIV-1 Budding by Blocking the Interaction of PTAP/TSG101: Hit Validation (AID 651600); further: nearly all actives have a fitted effect of over 70% in size
Settings: PTAP peptide/TSG101 UEV interaction, biochemical assay; series mostly up to 57.5 µM
Source text: Stages of the HIV-1 replication cycle, specifically virus assembly and release, provide underexploited targets for the development of novel antiviral inhibitors. The late stages of HIV-1 replication are mediated by the Gag precursor protein, Pr55Gag. Expression of Pr55Gag is both necessary and sufficient for the production of virus-like particles from Gag-expressing cells. The Gag protein hijacks key host proteins involved in endocytic machinery of the host cell to promote endosomal processing and viral budding. The budding process requires a direct interaction between a […] (PTAP) motif in the p6 domain of Gag and the cellular endosomal sorting protein known as Tsg101. In this way, the Gag PTAP motif promotes the host cells to recruit viral particles to the plasma membrane where the new viral particles are released, effectively turning the host cells into viral factories. A fluorescence anisotropy assay has been developed to quantitatively measure the PTAP-Tsg101 interaction which can be used to screen for inhibitors of this interaction.
NIH Molecular Libraries Probe Production Network [MLPCN]
NIH Chemical Genomics Center [NCGC]
PI Name: Dr. Eric Freed, NCI
Two uL of the Tsg101 binding domain in buffer (10 mM HEPES pH 7.5; 0.15 M NaCl, 0.01% Tween 20; 3 mM EDTA;0.1 mM TCEP) was dispensed into Greiner black MB 1536-well plates (final concentration 10 uM). Then, 23 nL of compounds or DMSO were delivered to each well using a pin tool. Finally, 2 uL of a FITC-labeled peptide containing the PTAP motif (1) in the same buffer was dispensed (50 nM final concentration) and the binding was allowed to proceed for 20 min. at r.t. Fluorescent polarization was determined using FITC excitation and polarized emission filters on a Perkin Elmer Viewlux.
Keywords: Tsg101, PTAP, Gag, HIV, fluorescent polarization, MLSMR, MLPCN, NIH Roadmap, qHTS, NCGC

Chain of Tumor susceptibility gene 101 protein (Homo sapiens) (Q99816 whole entry, looked up): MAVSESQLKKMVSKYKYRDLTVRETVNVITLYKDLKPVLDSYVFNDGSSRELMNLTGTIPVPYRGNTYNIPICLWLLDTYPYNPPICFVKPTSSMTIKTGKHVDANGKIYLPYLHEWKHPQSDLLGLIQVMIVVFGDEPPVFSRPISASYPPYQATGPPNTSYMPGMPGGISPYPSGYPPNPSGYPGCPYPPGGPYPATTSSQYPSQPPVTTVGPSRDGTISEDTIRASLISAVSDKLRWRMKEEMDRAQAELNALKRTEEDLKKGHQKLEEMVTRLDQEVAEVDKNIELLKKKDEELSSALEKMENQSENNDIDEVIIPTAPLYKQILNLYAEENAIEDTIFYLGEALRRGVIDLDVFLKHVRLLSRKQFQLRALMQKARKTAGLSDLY

| Structure (SMILES) | Potency |
| --- | --- |
| COc1cccc2c1C(=O)c1c(O)c3c(c(O)c1C2=O)CC(O)(C(C)=NO)CC3OC1CC(N)C(O)C(C)O1 (stereo not given) | 10.3 µM (active) |
| Cc1cc(N2CCCC2)ccc1C=C(C#N)C#N | inactive |
| COc1ccc(N2C(=O)NC(=O)/C(=C\c3cn(C)c4ccccc34)C2=O)cc1 | inactive |
| CC(C)C[C@H]1C(=O)N2CCC[C@H]2[C@]2(O)O[C@](NC(=O)[C@@H]3C=C4c5cccc6[nH]cc(c56)C[C@H]4N(C)C3)(C(C)C)C(=O)N12 | inactive |
| CN1Cc2c(c(C#N)c(N)n(C)c2=S)CC1(C)C | 32.6 µM (active) |
